# Test results from article PMC4336329 (PLoS ONE, 2015).
# In all, about 310,000 compounds went through this assay and about 14,000 (4.5%) showed an effect of 50% or more. The effect is printed as a negative number. For the sample, strong results were picked, then their nearest neighbours and some compounds at random.
# Target: human ether-à-go-go-related gene (hERG) potassium channel (human, UniProt Q12809)
# Assay: primary screen, population patch clamp on CHO cells stably expressing hERG; higher = less effect of the substance
# 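Also: peak tail current of the secondary pulse compared with the same well before compound.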
# Chain of human ether-à-go-go-related gene (hERG) potassium channel (Q12809 whole entry, looked up): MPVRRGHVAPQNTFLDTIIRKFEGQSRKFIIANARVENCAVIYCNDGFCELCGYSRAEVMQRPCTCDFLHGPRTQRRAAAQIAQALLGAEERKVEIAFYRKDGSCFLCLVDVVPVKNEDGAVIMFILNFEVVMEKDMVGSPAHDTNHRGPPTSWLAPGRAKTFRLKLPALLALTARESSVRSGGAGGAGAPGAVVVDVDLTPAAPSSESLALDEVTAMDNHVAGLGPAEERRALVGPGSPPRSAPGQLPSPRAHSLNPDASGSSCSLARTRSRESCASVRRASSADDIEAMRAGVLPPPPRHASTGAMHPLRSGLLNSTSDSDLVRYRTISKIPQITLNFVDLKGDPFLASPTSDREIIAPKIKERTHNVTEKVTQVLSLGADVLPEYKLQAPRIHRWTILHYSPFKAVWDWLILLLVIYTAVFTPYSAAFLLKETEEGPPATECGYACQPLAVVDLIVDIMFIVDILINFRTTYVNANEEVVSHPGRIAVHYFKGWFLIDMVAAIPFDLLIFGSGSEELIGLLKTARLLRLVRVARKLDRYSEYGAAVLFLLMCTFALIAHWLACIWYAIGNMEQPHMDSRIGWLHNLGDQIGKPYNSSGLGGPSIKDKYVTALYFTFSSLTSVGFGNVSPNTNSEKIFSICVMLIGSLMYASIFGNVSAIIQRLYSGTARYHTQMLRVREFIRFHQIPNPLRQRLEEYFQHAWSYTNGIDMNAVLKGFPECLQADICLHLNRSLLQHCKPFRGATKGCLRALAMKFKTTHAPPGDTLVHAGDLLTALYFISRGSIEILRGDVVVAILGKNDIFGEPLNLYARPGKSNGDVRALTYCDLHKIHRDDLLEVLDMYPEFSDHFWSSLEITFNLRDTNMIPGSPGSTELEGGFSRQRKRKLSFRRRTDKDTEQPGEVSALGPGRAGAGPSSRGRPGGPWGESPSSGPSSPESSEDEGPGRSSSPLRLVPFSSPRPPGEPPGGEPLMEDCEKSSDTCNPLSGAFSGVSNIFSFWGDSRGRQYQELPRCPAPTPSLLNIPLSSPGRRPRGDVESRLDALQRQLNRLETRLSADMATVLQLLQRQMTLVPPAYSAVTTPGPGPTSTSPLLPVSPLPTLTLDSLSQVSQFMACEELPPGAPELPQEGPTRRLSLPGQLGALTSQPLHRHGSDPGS
row,SMILES,"hERG current change (%, negative = inhibition) at 10uM [%]"
1,O=C(NCCc1ccccc1)/C(=C\c1cccc([N+](=O)[O-])c1)NC(=O)c1ccco1,-78.6
2,Cc1ccc(P(=O)(OCCN2CCOCC2)C(C)(C)C)o1 (stereo not shown),-4.4
3,C/C=C\C(=O)Nc1cccc(C2=NOC3(C2)C[C@@H](C(N)=O)N(C(=O)CCCCC)C3)c1 (stereo partly shown),-31
4,O=C(CCc1nnc2ccc(N3CCCC3)nn12)Nc1cc(F)ccc1F,-50.4
5,COc1cccc(CNC(=O)CCC2CCCN(C3CCOCC3)C2)c1 (stereo not shown),-0.768
6,Cc1c(C)n(C)c2ccc(C(=O)NCCCN3CCCC3)cc12,-23.8
7,Cc1cc(C(=O)OCC(=O)Nc2nccs2)c2ccccc2n1,1.22
8,Cc1ccc(SCC(=O)Nc2ccc(N3CCN(c4ccccc4)CC3)c(F)c2)cc1,10.3
9,O=S1(=O)[C@H]2C[C@@H]3C=C[C@@]2(CN1Cc1ccc(F)cc1)O3,-25.2
10,CN1CCN(Cc2cccc(Oc3ccccc3)c2)CC1,-28.2
11,CCN(Cc1ccccc1)C(=O)CCc1nnc(CCCc2ccccc2)o1,21.1
12,COc1cc(C(=O)N/N=C(\C)Cn2nc([N+](=O)[O-])cc2C)ccc1O,-21.1
13,COc1ccc(C(=O)NC(C)c2nnc(SCC(=O)NC3=NCCS3)n2C)cc1 (stereo not shown),15.3
14,COc1ccc(C(=O)NC(=S)N(CCC(C)C)c2c(N)n(Cc3ccccc3)c(=O)[nH]c2=O)cc1,-5.8
15,COc1ccc(C(C(=O)NC2CCCC2)N(C(=O)CNC(=O)c2ccco2)c2cccnc2)cc1 (stereo not shown),14.7
16,COc1ccc(F)c(CN2CCC(n3nccc3NC(=O)C3CCOC3)CC2)c1 (stereo not shown),5.47
17,O=C(Cc1ccccc1)NCCc1c[nH]c2ccccc12.O=C(O)C(=O)O,16.4
18,CN1CC(C(=O)c2ccc([N+](=O)[O-])cc2)C(c2ccc(Cl)cc2)C1 (stereo not shown),-75.6
19,Nc1nc(Cl)cc(Oc2ccc(Cl)cc2)n1,9.29
20,C/C(=N\NC(=O)c1ccc(C)cc1C)c1ccc(-n2ccnc2)cc1,-16.6
21,CCOC(=O)C1C(=O)NC(SCC(=O)Nc2nccs2)=C(C#N)C1c1ccccc1OCC (stereo not shown),13.7
22,O=C(CCNC(=O)c1ccc(Cl)cc1)NCCCN1CCOCC1,4.31

row,SMILES,"hERG current change (%, negative = inhibition) at 10uM [%]"
1,Clc1cccc(Cl)c1OCCOCCNCc1ccccc1.O=C(O)C(=O)O,-31.2
2,O=C(CSc1nnc(-c2ccco2)c(-c2ccco2)n1)Nc1ccccc1,-75.2
3,CC1(c2nnc(-c3ccccc3)o2)CC(c2ccc([N+](=O)[O-])cc2)=NO1 (stereo not shown),4.53
4,CC(=O)N1N=C(c2ccc([N+](=O)[O-])cc2)CC1c1ccccc1Cl (stereo not shown),-66
5,CCOc1ccc(N(CC(=O)NC2CCCC2)C(=O)CCC(=O)Nc2nc(C)cs2)cc1,-28.8
6,c1ccc(CNc2nc(-c3cccnc3)nc3ccccc23)cc1,-23.4
7,CCc1ccc(NC(=O)CCNS(=O)(=O)c2cccc3nsnc23)cc1,-14.9
8,O=C(c1cccs1)N1CCN=C1SCc1ccccc1,7.77
9,O=C(NCCC1=CCCCC1)C1CCCN(S(=O)(=O)c2ccc(F)cc2)C1 (stereo not shown),19.6
10,O=C(N/C(=C\c1ccco1)C(=O)N1CCOCC1)c1ccc([N+](=O)[O-])cc1,-70.8
11,CN(C)CCCN(CCCNC(=O)/C=N/O)Cc1ccccc1,1.31
12,CCCCNc1ccc(S(=O)(=O)c2cccc([N+](=O)[O-])c2)cc1[N+](=O)[O-],-22.2
13,O=C(NC(Nc1nc2ccc([N+](=O)[O-])cc2s1)(C(F)(F)F)C(F)(F)F)c1ccccc1Cl,-23.1
14,COC(=O)c1cc2ccsc2n1Cc1nc(-c2ccc(Cl)cc2)oc1C,7.33
15,CC1CCN(CC(O)COC2CC(C)CC(C)(C)C2)CC1.Cl (stereo not shown),-54.5
16,O=C1Nc2cc(C(=O)NCCCN3CCOCC3)ccc2S/C1=C/c1ccccc1F,-29.8
17,O=[N+]([O-])c1cc(S(=O)(=O)Nc2cccc(C(F)(F)F)c2)ccc1-n1nnc2ccccc21,0.81
18,Cc1ccc(OCc2ccc(C(=O)Nc3ccc(S(N)(=O)=O)cc3)o2)cc1,12.4
19,COc1ccc(S(N)(=O)=O)cc1C(=O)OCCCOC(=O)c1cc(S(N)(=O)=O)ccc1OC,4.29
20,CC(=O)N/C(=C/c1ccc2c(c1)OCO2)C(=O)NCCO,9.66
21,COc1ccc(S(=O)(=O)N2CCOCC2)cc1NC(=O)c1ccc2c(c1)OCO2,12.6
22,CCOc1ccccc1N1CC(C(=O)Nc2ccccc2N2CCOCC2)CC1=O (stereo not shown),12.5

row,SMILES,"hERG current change (%, negative = inhibition) at 10uM [%]"
1,Cn1c(=O)n(Cc2ccccc2Br)c2ccccc21,-10.3
2,O=C(C1CC1)N1CCC(c2nc(-c3ccc(S(=O)(=O)N4CCCC4)cc3)no2)CC1,-13
3,COc1cccc(-n2cc(CNC(=O)C3CCC(=O)N(C4CC4)C3)cn2)c1 (stereo not shown),-11
4,CCOc1ccc2[nH]c3nc(SCC(=O)NC4CCCC4)nnc3c2c1,14.1
5,COc1cc(NS(=O)(=O)c2ccc(NC(=O)c3ccc(C)o3)cc2)nc(OC)n1,-9.23
6,CN1CCN(NC(=O)c2cc(-c3cccc(Cl)c3)nc3ccccc23)CC1,-35.9
7,O=C(NCCSc1ccccc1)c1ccc(CN2CCOCC2)cc1,-10.3
8,O=C(NCC(=O)N1CCCC(C(F)(F)F)C1)c1ccc2ccccc2c1 (stereo not shown),-11.3
9,S=C(NCCc1cnc[nH]1)NC1CCCC1,23.2
10,O=C(NCc1ccco1)C1CCN(C(=O)c2cc3sccc3n2Cc2ccc(F)cc2)CC1,-68.5
11,Cc1cc(C)c(C(=O)N2CCCC(N3CCN(c4cccc(C(F)(F)F)c4)CC3)C2)o1 (stereo not shown),-52.1
12,CCOC(=O)c1ccc(NC(=O)c2ccc3c(c2)C(=O)N(CC2CCCO2)C3=O)cc1 (stereo not shown),-1.87
13,COc1ccccc1-c1c(C)nn2c(N3CCCCCC3)cc(C)nc12,-8.02
14,C=CCc1ccc(OCCCNC2CCCC2)c(OC)c1,-48.1
15,CCn1c2c(c3cc(C(=O)O)ccc31)CCCC2=O,18.5
16,Cc1nc2ccccn2c1C(=O)Nc1ccc(Cl)cc1,1.65
17,CCOc1ccc(NC(=O)CSc2nnc(CCNC(=O)c3ccc(OC)cc3)n2CC)cc1,-26.7
18,N=c1c2c(ncn1CCCO)Oc1c(ccc3ccccc13)C2c1ccccc1 (stereo not shown),-70.4
19,c1ccc2[nH]c(CSc3nnc(-c4ccncc4)o3)nc2c1,-24.8
20,CCOc1ccc(N2CC(C(=O)N3CCCc4ccccc43)CC2=O)cc1 (stereo not shown),-62.6
21,CCCNC(=O)/C(C#N)=C1\N=C(NC(=O)c2ccco2)c2ccccc21,-44.6
22,Cc1cc(=O)[nH]c(SCC(=O)NCCC2=CCCCC2)n1,28.2

row,SMILES,"hERG current change (%, negative = inhibition) at 10uM [%]"
1,COc1cccc(S(=O)(=O)Nc2ccc(C(=O)NCc3ccco3)cc2)c1,3.01
2,O=C(O)CSc1nc2ccc(C(=O)c3ccccc3)cc2[nH]1,17.2
3,Nc1nc2n(n1)C(c1cccs1)CC(c1ccccc1)N2 (stereo not shown),-23.5
4,Cc1ccccc1C(=O)Nc1ccc2c(c1)OCCO2,6.96
5,Cc1ccc(NC(=O)c2cc(=O)n(Cc3ccccc3)c(=O)[nH]2)cc1C,35.8
6,CCOc1ccc(CC(=O)NC2CCN(Cc3ccccc3)CC2)cc1,-6.23
7,O=C(NCc1ccc2c(c1)CCO2)Nc1cccc(C(F)(F)F)c1,12.6
8,COCCCn1c(=N)c(C(=O)NC2CCCCC2)cc2c(=O)n3ccccc3nc21,-78.8
9,O=c1c2ccccc2nc(SCc2ccc([N+](=O)[O-])cc2)n1CCCO,-57.9
10,Cc1ccc(NC(=O)CCN2CCC(Cc3ccccc3)CC2)cc1,-75.1
11,COc1ccc(OCC(=O)Nc2ccc(S(=O)(=O)N3CCCCC3)cc2)cc1,-20.2
12,Cc1ccc2c(c1)C1CN(C)CCC1N2C(=S)Nc1cccnc1 (stereo not shown),-14
13,O=C(CCC1CCCN(Cc2cccc3c2OCO3)C1)NCc1ccc(F)c(F)c1 (stereo not shown),-74.4
14,CC1CCN(CC(=O)n2c3c(c4ccccc42)CCCC3)CC1.Cl,0.546
15,CCOC(=O)c1c(CN2CCN(CCO)CC2)n(-c2ccccc2)c2cc(Br)c(O)cc12,-68.2
16,O=C(Nc1ccccc1F)Nc1cc(S(=O)(=O)N2CCOCC2)ccc1N1CCCC1,-19
17,CC(=O)c1ccc(S(=O)(=O)N(C)C(C)CCc2ccco2)cc1 (stereo not shown),-6.81
18,OC(COCc1ccco1)CN1CCN(C(c2ccccc2)c2ccccc2)CC1 (stereo not shown),-73.4
19,CC(NC(=O)c1nn(C)c2c1CS(=O)(=O)c1ccccc1-2)c1ccccc1 (stereo not shown),-13.1
20,O=C(COC(=O)c1ccccc1F)NNC(=O)c1ccccc1,8.17
21,O=C(COC(=O)[C@H](Cc1ccccc1)N1C(=O)c2ccccc2C1=O)Nc1ccc2c(c1)OCO2,-8.45
22,COc1cc(C(C)=O)ccc1OCC(O)CNCC1(N2CCCCC2)CCCCC1.O=C(O)C(=O)O (stereo not shown),-42.1
